Bioassay records from PubChem BioAssay.
Rows were chosen to be rich in hits. Some 8% of all compounds tested hit in one or more screens of this group.
SW480 rerep = DNA re-replication induction in SW480 cells | SW480 DNA re-replication, Hoechst DNA content imaging, 48 h | Potency, µM (titrated, usually from 46.1 µM), inactives show top-dose re-replication activation, usual class: activators | hit rate 1.8% among 340,000 | AID 624297; note: % of control where 0% means no effect; nearly all actives have a fitted effect of over 55% in size
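Image-based DNA-content assay: after two days of treatment, nuclei were labelled with the DNA dye Hoechst and imaged, and hits were compounds raising the count of nuclei showing high fluorescence intensity.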
HT1080-NT tox = kills 2HG-producing HT-1080-NT fibrosarcoma cells | HT-1080-NT fibrosarcoma viability, CellTiter-Glo ATP luminescence, 48 h | Potency, µM (titrated, usually from 46.1 µM), for inactives: at the highest dose activity, negative = less viability, most hits filed as cytotoxic | hit rate 1.6% among 360,000;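 note: NT is the 2HG producing partner of a matched IDH1 knockdown line; 0% = DMSO-treated cells and -100% = media-only wells without cells; nearly all actives have a fitted effect of over 55% in size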
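HT-1080-NT fibrosarcoma cells (2HG-overproducing), 750 cells/well in RPMI with 5% FBS, dosed after 2 h and incubated 48 h at 37C. CellTiter-Glo luminescence normalized to DMSO and no-cell wells; concentration-response curves fitted and classed.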
MCF10A rereplic = induces DNA re-replication in MCF 10a normal breast cells | MCF 10A DNA re-replication, Hoechst nuclear intensity, 48 h | Potency, µM (titrated, usually from 46.1 µM), inactives show at the highest dose activity, positive = re-replication, actives largely listed as activators | hit rate 2.9% among 350,000 | AID 624296; note: % of control where 0% means no effect; nearly all actives have a fitted effect of over 50% in size
KB-3-1 cytotox = KB-3-1 parental cell cytotoxicity; KB-3-1 viability, CellTiter-Glo ATP luminescence, 72 h; Potency, µM (highest dose often 46.1 µM), usual class: cytotoxic; hit rate 1.4% among 400,000; AID 1347075; note: % is set by controls: 0 for no effect and ±100 for the full control effect; nearly all actives have a fitted effect of over 60% in size
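Parental KB-3-1 adenocarcinoma cells in phenol-red-free DMEM with 10% FBS were pin-treated with compounds at several concentrations, incubated 72 h at 37 °C, and viability read by CellTiter-Glo luminescence; concentration-effect curves were fitted after normalization.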
KB-V1 cytotox = kills drug-selected multidrug resistant KB-V1 cells. hit rate 3.4% among 400,000. Potency, µM (doses to about 46.1 µM), hits mostly cytotoxic. AID 1347076. KB-V1 MDR cells viability, CellTiter-Glo, 72 h; note: % is set by controls: 0 for no effect and ±100 for the full control effect; nearly all actives have a fitted effect of over 60% in size
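Potencies derive from concentration-effect curves fitted to normalized luminescence (CellTiter-Glo) of KB-V1 cells treated for 72 h at 37 degrees C in phenol-red-free DMEM containing 10% FBS.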
HT1080 IDH1KD tx = HT-1080 IDH1 knockdown cell toxicity (counter line); hit rate 2% among 360,000; HT-1080 IDH1 knockdown viability, ATP luminescence, 48 h; AID 686971; Potency, µM (highest dose often 46.1 µM), for the others: at the highest dose activity, negative = toxicity, hits mostly cytotoxic;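 note: 0% = DMSO wells and -100% = cell-free medium wells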
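Viability of IDH1-knockdown HT-1080 fibrosarcoma cells was assessed by CellTiter-Glo after 48 h at 37 °C with titrated compound; concentration-effect curves were classified by fit quality and response size.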
* = called active by the depositor; ! = not active in a repeat. Calls come from the whole dose curve; as a rule, active = well fitted curve in the direction sought with a large enough effect; inconclusive = small, poorly fitted or top-dose-only effect, or another doubt; inactive = no such curve, though single readings can be large; an effect the other way counts as inactive or inconclusive. Potency is the fitted concentration of half-maximal effect.

O=C(N/N=C/c1ccccn1)c1[nH]c2ccc([N+](=O)[O-])cc2c1-c1ccccc1 was read as SW480 rerep inconclusive, HT1080-NT tox inconclusive, MCF10A rereplic inconclusive, KB-3-1 cytotox 9.2µM*, KB-V1 cytotox inconclusive and HT1080 IDH1KD tx inconclusive.
Screening COc1ccccc1CNC(=O)c1c2c(nc3ccccc13)C(=O)N(C1CCCCC1)C2 returned KB-3-1 cytotox inactive and KB-V1 cytotox inactive.
Screening COc1ccc(NC(=O)c2c(NCc3ccc(C)o3)sc3c2CCCCC3)c(OC)c1 returned KB-3-1 cytotox inactive and KB-V1 cytotox inactive.
Screening Cn1c(N=Nc2ccc(N3CCOCC3)cc2)[n+](C)c2ccccc21 returned SW480 rerep 13µM*, HT1080-NT tox inconclusive, MCF10A rereplic 26.4%, KB-3-1 cytotox inactive, KB-V1 cytotox inactive and HT1080 IDH1KD tx inconclusive.
For CN1CCN(C(=O)Nc2cccc(Cl)c2)c2cccnc21 the results were KB-3-1 cytotox inactive and KB-V1 cytotox inactive.
`Cc1ccc(S(=O)(=O)Nc2ccc(C(=O)Nc3cc(C)on3)cc2)cc1` gave SW480 rerep -2.9%, HT1080-NT tox 26.1%, MCF10A rereplic 1.2%, KB-3-1 cytotox inactive, KB-V1 cytotox inactive and HT1080 IDH1KD tx 10.2%.
O=C(Nc1cccc([N+](=O)[O-])c1)Nc1cccc([N+](=O)[O-])c1 was read as SW480 rerep 7.6%, HT1080-NT tox inconclusive, MCF10A rereplic 23.0%, KB-3-1 cytotox inactive, KB-V1 cytotox inactive and HT1080 IDH1KD tx inconclusive.
O=C(CSc1nncn1-c1ccccc1)Nc1cccc(S(=O)(=O)N2CCCCC2)c1 was read as SW480 rerep 1.7% and MCF10A rereplic 2.8%.
Screening Nc1ccc(C(=O)N/N=C2\CCCc3c2[nH]c2ccccc32)cc1 returned SW480 rerep 6.2%, HT1080-NT tox 15.1%, MCF10A rereplic 13.4%, KB-3-1 cytotox inconclusive, KB-V1 cytotox inactive and HT1080 IDH1KD tx 1.8%.
`Cc1c(C(=O)NCCc2ccccc2)oc2ccccc12` gave SW480 rerep 2.1%, HT1080-NT tox 20.0%, MCF10A rereplic 5.4%, KB-3-1 cytotox inactive, KB-V1 cytotox inactive and HT1080 IDH1KD tx 16.2%.
`CC(C)(C)c1cnnn1-c1ccc(C(=O)CCl)cc1` gave SW480 rerep inconclusive, HT1080-NT tox inconclusive, MCF10A rereplic 16.4µM*, KB-3-1 cytotox inconclusive, KB-V1 cytotox 23.1µM* and HT1080 IDH1KD tx inconclusive.
CCn1nc(C)c2c(-c3ccccc3)cc(=O)n(C(C)C(=O)NCCc3ccccc3)c21 (stereo not drawn) was read as KB-3-1 cytotox inactive and KB-V1 cytotox inactive.
Cc1ccc(CSc2nccc(-c3c(C)nc4ccccn34)n2)cc1 was read as SW480 rerep inconclusive, HT1080-NT tox 1.7%, MCF10A rereplic 3.66µM*, KB-3-1 cytotox 18.4µM*, KB-V1 cytotox 6.51µM* and HT1080 IDH1KD tx 1.1%.
`O=C(N/N=C/c1ccccc1O)c1cccc2ccccc12` gave SW480 rerep inconclusive, HT1080-NT tox inconclusive, MCF10A rereplic -8.6%, KB-3-1 cytotox inactive, KB-V1 cytotox inconclusive and HT1080 IDH1KD tx 9.2µM*.
Screening COc1cccc(CN2Cc3cccc4c3[C@H](C=CC4)CC2=O)c1 returned KB-3-1 cytotox inactive and KB-V1 cytotox inconclusive.
`COc1ccc(-c2cn(Cc3cccc(OC)c3)nn2)cc1` gave SW480 rerep -9.0%, HT1080-NT tox 10.1%, MCF10A rereplic 16.5%, KB-3-1 cytotox inconclusive, KB-V1 cytotox 10.3µM*! and HT1080 IDH1KD tx 12.5%.
Screening Cc1cc(/C=N/n2cnnc2)c(C)n1-c1ccc2c(c1)OCO2 returned SW480 rerep -9.1%, HT1080-NT tox -2.1%, MCF10A rereplic 10.6%, KB-3-1 cytotox inactive, KB-V1 cytotox 5.17µM* and HT1080 IDH1KD tx -16.3%.
For CCCCCCCCCn1c2c(c(=N)c3c1CCC3)CCCC2 the results were SW480 rerep inconclusive, HT1080-NT tox 7.31µM*, MCF10A rereplic inconclusive, KB-3-1 cytotox inconclusive, KB-V1 cytotox inactive and HT1080 IDH1KD tx 4.61µM*.
Cc1ccc(-n2c(SCc3ccc([N+](=O)[O-])cc3)nc3ccccc3c2=O)cc1 was read as SW480 rerep -2.0%, HT1080-NT tox 4.3%, MCF10A rereplic inconclusive, KB-3-1 cytotox inactive, KB-V1 cytotox inactive and HT1080 IDH1KD tx -3.6%.
For CCCCc1nc2ccccc2c(=O)n1NC(=O)c1c(O)c2c(n(CC(C)C)c1=O)CCCC2 the results were SW480 rerep -2.0%, HT1080-NT tox 17.0%, MCF10A rereplic 4.9%, KB-3-1 cytotox 4.61µM*, KB-V1 cytotox 2.59µM* and HT1080 IDH1KD tx 8.3%.
For CN(C)c1ccc(/C=C2\NC(=O)NC2=O)cc1 the results were KB-3-1 cytotox inactive and KB-V1 cytotox inconclusive.
Screening CCOc1ccc(-c2csc(/C(C#N)=C\c3ccc(O)c([N+](=O)[O-])c3)n2)cc1 returned SW480 rerep inconclusive, HT1080-NT tox 14.6µM*, MCF10A rereplic inconclusive, KB-3-1 cytotox 20.6µM*, KB-V1 cytotox 5.17µM* and HT1080 IDH1KD tx inconclusive.
`COc1ccccc1-c1nc2ccccc2n(CC(C)C)c1=O` gave HT1080-NT tox 1.0%, KB-3-1 cytotox inactive, KB-V1 cytotox inconclusive and HT1080 IDH1KD tx 0.0%.
Screening COc1cccc(CNc2nc3cc(-c4ccccc4CO)sc3c(=O)n2C)c1 returned HT1080-NT tox 29.1µM*, KB-3-1 cytotox inconclusive, KB-V1 cytotox inactive and HT1080 IDH1KD tx inconclusive.
`C/C(=N\NC(=O)COc1ccccc1-c1ccccc1)c1ccccn1` gave SW480 rerep inconclusive, HT1080-NT tox inconclusive, MCF10A rereplic 18.1%, KB-3-1 cytotox inconclusive, KB-V1 cytotox 4.11µM* and HT1080 IDH1KD tx inconclusive.
Screening COc1ccc(CNC[C@@H](CCCCN(C)Cc2ccc(OC)cc2)N2C[C@H](c3ccccc3)N(CCc3ccc(Cl)c(Cl)c3)C(=O)C2=O)cc1 returned SW480 rerep -8.2%, HT1080-NT tox 18.4µM*, MCF10A rereplic inconclusive, KB-3-1 cytotox inactive, KB-V1 cytotox inactive and HT1080 IDH1KD tx 23.1µM*.
COC(=O)c1sc2ccccc2c1NC(=O)c1ccc(S(=O)(=O)N2CC(C)CC(C)C2)cc1 (stereo not drawn) was read as SW480 rerep -13.0%, HT1080-NT tox 5.0%, MCF10A rereplic 2.9%, KB-3-1 cytotox inactive, KB-V1 cytotox inactive and HT1080 IDH1KD tx -5.9%.
